High-throughput results as filed in PubChem.
HT1080-NT tox: kills 2HG-producing HT-1080-NT fibrosarcoma cells. HT-1080-NT fibrosarcoma viability, CellTiter-Glo ATP luminescence, 48 h. Potency, µM (highest dose often 46.1 µM), without a hit: at the top dose activity, negative = less viability, usual class: cytotoxic. 360,000 compounds, 1.6% hits;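 note: NT is the 2HG producing partner of a matched IDH1 knockdown line; 0% = DMSO-treated cells and -100% = media-only wells without cells; nearly all actives have a fitted effect of over 55% in size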
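Viability by CellTiter-Glo luminescence after 48 h compound exposure at 37C of HT-1080-NT cells (750/well, RPMI, 5% FBS). % activity scaled between DMSO wells and medium-only wells, then curve-fitted and categorized by curve class.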
MCF10A rereplic: induces DNA re-replication in MCF 10a normal breast cells; MCF 10A DNA re-replication, Hoechst nuclear intensity, 48 h; Potency, µM (series often up to 46.1 µM), inactives show at the highest dose activity, positive = re-replication, hits mostly activators; AID 624296; 350,000 compounds, 2.9% hits; note: % of control where 0% means no effect; nearly all actives have a fitted effect of over 50% in size
KB-3-1 cytotox: KB-3-1 parental cell cytotoxicity; KB-3-1 viability, CellTiter-Glo ATP luminescence, 72 h; Potency, µM (series often up to 46.1 µM), actives largely listed as cytotoxic; 400,000 compounds, 1.4% hits; note: % is set by controls: 0 for no effect and ±100 for the full control effect; nearly all actives have a fitted effect of over 60% in size
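Here the drug-naive KB-3-1 line serves as comparator for MDR sub-line selectivity; cells received compound titrations, 72 h at 37 °C, then CellTiter-Glo readout.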
SW480 rereplic: DNA re-replication induction in SW480 cells. SW480 DNA re-replication, Hoechst DNA content imaging, 48 h. AID 624297. 340,000 compounds, 1.8% hits. Potency, µM (doses to about 46.1 µM), without a hit: at the highest dose re-replication activation, usual class: activators; note: % of control where 0% means no effect; nearly all actives have a fitted effect of over 55% in size
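Cells (250 per well) received 23 nL compound or DMSO by pin tool and were kept 48 hr at 37 C, 5% CO2. Nuclei were then stained with Hoechst for 40 min and scanned for DNA content.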
HT1080 IDH1KD tx: toxicity to HT-1080 IDH1 knockdown cells (counter line) | HT-1080 IDH1 knockdown viability, ATP luminescence, 48 h | 360,000 compounds, 2% hits | Potency, µM (highest dose often 46.1 µM), for inactives: at the top dose activity, negative = toxicity, usual class: cytotoxic;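 note: 0% = DMSO wells and -100% = cell-free medium wells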
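HT-1080-IDH1KD cells (IDH1 knocked down), 750/well in RPMI with 5% FBS, treated with compound 48 h at 37 degrees C. Viability by CellTiter-Glo luminescence, normalised to DMSO and no-cell wells; concentration-response curves classed.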
KB-V1 cytotox: kills drug-selected multidrug resistant KB-V1 cells; KB-V1 MDR cells viability, CellTiter-Glo, 72 h; Potency, µM (series often up to 46.1 µM), usual class: cytotoxic; 400,000 compounds, 3.4% hits; AID 1347076; note: % is set by controls: 0 for no effect and ±100 for the full control effect; nearly all actives have a fitted effect of over 60% in size
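KB-V1 MDR subline cells in DMEM (phenol-red free, 10% FBS) exposed to compounds in qHTS concentration series for 72 h at 37 degrees C. Viability read by CellTiter-Glo luminescence; concentration-effect curves fitted after normalization and correction.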
Starred values were filed as active, the others as inactive; [ ] = dose if it differs, or a comment. In the library only some 8% were active in any assay of this set; here they are far more common. Calls come from the whole dose curve; as a rule, active = well fitted curve in the direction sought with a large enough effect; inconclusive = small, poorly fitted or top-dose-only effect, or another doubt; inactive = no such curve, though single readings can be large; an effect the other way counts as inactive or inconclusive. Potency is the fitted concentration of half-maximal effect.

O=C(CSc1cccc[n+]1[O-])c1cc(Cl)ccc1Cl was read as HT1080-NT tox -25%, MCF10A rereplic -3%, KB-3-1 cytotox inactive, SW480 rereplic inconclusive, HT1080 IDH1KD tx 2.3µM* and KB-V1 cytotox inactive.
Screening CCc1nnc(NC(=O)C2Cc3ccccc3CN2S(=O)(=O)c2c(C)c(C)cc(C)c2C)s1 (stereo not drawn) returned HT1080-NT tox 4%, MCF10A rereplic inconclusive, KB-3-1 cytotox inactive, SW480 rereplic 14%, HT1080 IDH1KD tx inconclusive and KB-V1 cytotox 10µM*.
CCCCn1c(N)c(N(CC)C(=O)CSCc2c(C)noc2C)c(=O)[nH]c1=O was read as HT1080-NT tox -1%, MCF10A rereplic -5%, SW480 rereplic -6% and HT1080 IDH1KD tx -2%.
For Cc1ccc(C)c(NC(=O)CN2C(=O)CSc3nc(C)cc(C)c32)c1 the results were KB-3-1 cytotox inconclusive and KB-V1 cytotox inactive.
Screening C[C@H]1CN([C@@H](C)CO)C(=O)c2cc(/C=C/c3ccccc3)cnc2O[C@H]1CN(C)C(=O)c1cccc(F)c1 returned HT1080-NT tox -3%, KB-3-1 cytotox inactive, HT1080 IDH1KD tx -6% and KB-V1 cytotox inactive.
For COc1ccccc1C(=O)NC(=S)NNC(=O)c1sc2ccccc2c1Cl the results were HT1080-NT tox inconclusive, MCF10A rereplic 5.2µM*, KB-3-1 cytotox inactive, SW480 rereplic 20%, HT1080 IDH1KD tx inconclusive and KB-V1 cytotox inactive.
For COc1ccc(CNC(=O)c2cc3c(=O)n(Cc4cccs4)ccc3nc2C)cc1 the results were KB-3-1 cytotox 18µM* and KB-V1 cytotox inactive.
Screening c1ccc(-c2sc3ccccc3c2-c2ccc(OCCN3CCCC3)cc2)cc1 returned HT1080-NT tox inconclusive, MCF10A rereplic 1%, KB-3-1 cytotox inconclusive, SW480 rereplic 4.6µM*, HT1080 IDH1KD tx -11% and KB-V1 cytotox inconclusive.
`COc1ccc(OC(=O)C(C)N2C(=O)c3ccccc3C2=O)cc1` (stereo not drawn) gave HT1080-NT tox -8%, MCF10A rereplic 0%, KB-3-1 cytotox inactive, SW480 rereplic -5%, HT1080 IDH1KD tx -3% and KB-V1 cytotox inactive.
Screening Cc1ccc(S(=O)(=O)c2nc(Nc3ccccc3N3CCOCC3)sc2Cl)cc1 returned HT1080-NT tox 20%, MCF10A rereplic 13%, KB-3-1 cytotox inactive, SW480 rereplic 5%, HT1080 IDH1KD tx 7% and KB-V1 cytotox 10µM*.
CC1CC2C3CCC4=CC(=O)CCC4(C)C3CCC2(C)C1(O)C(=O)CO (stereo not drawn) was read as HT1080-NT tox 1%, MCF10A rereplic 0%, KB-3-1 cytotox inactive, SW480 rereplic -8%, HT1080 IDH1KD tx -2% and KB-V1 cytotox inactive.
For CCCCC1C2=C(CCCC2=O)OC2=C1C(=O)CCC2 the results were HT1080-NT tox 16%, MCF10A rereplic 2%, KB-3-1 cytotox inactive, SW480 rereplic 0%, HT1080 IDH1KD tx 21% and KB-V1 cytotox inactive.
Screening COc1cc(/C=C2/CCC/C(=C\c3cc(O)c(OC)c(Cl)c3)C2=O)cc(Cl)c1O returned HT1080-NT tox inconclusive, MCF10A rereplic 2.1µM*, KB-3-1 cytotox inconclusive, SW480 rereplic 6.5µM*, HT1080 IDH1KD tx 21µM* and KB-V1 cytotox 8.2µM*.
`CCOC(=O)NC(=O)CSc1nc(C)cc(C(F)(F)F)c1C#N` gave HT1080-NT tox 7%, MCF10A rereplic 13%, KB-3-1 cytotox inactive, SW480 rereplic -4%, HT1080 IDH1KD tx 0% and KB-V1 cytotox inconclusive.
COC(=O)C1=C(C)NC(C)=C(C(=O)OCCN(C)Cc2ccccc2)C1c1cccc([N+](=O)[O-])c1 (stereo not drawn) was read as HT1080-NT tox -28%, MCF10A rereplic inconclusive, KB-3-1 cytotox inactive, SW480 rereplic inconclusive, HT1080 IDH1KD tx inconclusive and KB-V1 cytotox 18µM*.
Screening O=C(COC(=O)CNC(=O)c1ccc([N+](=O)[O-])o1)Nc1ncc(Cl)cc1Cl returned HT1080-NT tox -1%, MCF10A rereplic inconclusive, KB-3-1 cytotox inactive, SW480 rereplic -3%, HT1080 IDH1KD tx -2% and KB-V1 cytotox inactive.
For O=C(c1ccc2c(c1)OCCO2)C1CCN(C(=O)c2ccc(F)c(F)c2)CC1 the results were HT1080-NT tox -2%, MCF10A rereplic 2%, KB-3-1 cytotox inconclusive, SW480 rereplic -4%, HT1080 IDH1KD tx inconclusive and KB-V1 cytotox 5.8µM*.
CCCCOc1ccc(C2=NC(c3cccs3)=Nc3ccc(CC)cc3N2)cc1 was read as KB-3-1 cytotox inactive and KB-V1 cytotox inactive.
CCCCc1c(-c2ccccc2OC)ncn1CCc1ccccc1 was read as HT1080-NT tox 18µM*, KB-3-1 cytotox inconclusive, HT1080 IDH1KD tx 21µM* and KB-V1 cytotox 12µM*.
`COc1ccc2[nH]c3c(c2c1)CCN1C(=O)N([C@@H](C)C(=O)NCc2c(F)cccc2Cl)C(=O)[C@]31C` gave HT1080-NT tox -5%, MCF10A rereplic inconclusive, KB-3-1 cytotox inconclusive, SW480 rereplic 4%, HT1080 IDH1KD tx -1% and KB-V1 cytotox inactive.
`Cc1nc(N2CCOCC2)c2oc3ccccc3c2n1` gave HT1080-NT tox -10%, MCF10A rereplic inconclusive, KB-3-1 cytotox inactive, SW480 rereplic 6%, HT1080 IDH1KD tx -12% and KB-V1 cytotox 15µM*.
For COc1cccc(-c2c(-c3ccccc3OC)ncn2Cc2cccc(-c3ccccc3)c2)c1 the results were HT1080-NT tox inconclusive, KB-3-1 cytotox inconclusive, HT1080 IDH1KD tx inconclusive and KB-V1 cytotox 13µM*.
For N#Cc1ccc(Oc2cccc3cccnc23)c([N+](=O)[O-])c1 the results were HT1080-NT tox 2%, MCF10A rereplic inconclusive, KB-3-1 cytotox inactive, SW480 rereplic 12%, HT1080 IDH1KD tx 0% and KB-V1 cytotox 21µM*.
For CCOc1ccc2oc(C(=O)OCC(=O)NCC3CCCO3)c(C)c2c1 (stereo not drawn) the results were HT1080-NT tox 0%, MCF10A rereplic 2%, KB-3-1 cytotox inactive, SW480 rereplic 0%, HT1080 IDH1KD tx -14% and KB-V1 cytotox inactive.
